mHTT CaM bind: inhibitors of human mutant huntingtin-calmodulin interaction. P42858. AlphaScreen His-mHTT/GST-CaM binding, luminescence. AID 1671202. inhibition, % at 15 µM. 3.6% of 190,000 active
Pf apPOL inh: Pf-apPOL DNA polymerase inhibition; Recombinant Pf-apPOL, molecular beacon fluorescence, 1.5 h; inhibition, % at 10 µM; 0.25% of 210,000 active; AID 1794808
Numbers stand for hits; 0 = inactive; - = no result shown. An excerpt weighted towards active compounds, which were near 3.6% of everything screened. Rule as the data show it: active = inhibition above about 50%; inactive = the rest.

SMILES | mHTT CaM bind | Pf apPOL inh
Cc1ccc(C)c(N=Cc2cc3c(cc2[N+](=O)[O-])OCO3)c1 | 66 | -
CC1(C)CC(=O)C2=C(C1)c1c(ccc3ncccc13)NC2c1ccccc1 (stereo unspecified) | 0 | 0
C=C1CCN([C@@H](CC(C)C)C(=O)Nc2nc3ccc(Cl)cc3s2)S(=O)(=O)c2ccccc21 | 94.2 | 0
Cc1cc(NC(c2cccc([N+](=O)[O-])c2)c2ccc3cccnc3c2O)no1 (stereo unspecified) | 100 | 0
C=Cc1ccc(Cn2cc(S(=O)(=O)N3CCOCC3)ccc2=O)cc1 | 0 | 0
CC(=O)C1=C(O)C(=O)N(C)C1c1ccc([N+](=O)[O-])cc1 (stereo unspecified) | 0 | 0
N=C1NC(=O)/C(=C/c2ccccc2Br)S1 | 0 | 0
COc1ccccc1NC(=O)c1c(NCc2cccc(F)c2)sc2c1CCC2 | 63.0 | 0
COc1cccc(CNC(=O)C2CCCN(c3nnc4ccc(Cl)cn34)C2)c1OC (stereo unspecified) | 0 | 0
Cc1ccc(-c2ccnc3c(C(=O)NCc4cccs4)cnn23)cc1C | 0 | 0
CCCC(=O)NC(c1cccc(F)c1)c1ccc2cccnc2c1O (stereo unspecified) | 100 | 0
COC(=O)c1ccc(C=C2Oc3c(ccc(O)c3CN3CCCCC3C)C2=O)cc1 (stereo unspecified) | 52 | 0
CCNC(=O)N1CC(C(=O)NCC2CC2)CC(c2ccc(F)c(C)c2)C1 (stereo unspecified) | 0 | 0
COc1cccc(NC(=O)Cn2ccc3sccc3c2=O)c1 | 0 | 0
COc1cc(CNc2ccc3cn[nH]c3c2)ccc1O | 0 | 0
O=C(NC1CCCC1)N1CCC2(CC1)Nc1cc(F)ccc1-n1cccc12 | 0 | 0
COc1cc(C)c(-c2n[nH]c(C)c2Oc2ccccc2)c(O)c1 | 0 | 0
O=C(CN1C(=O)/C(=C/c2ccc(C(F)(F)F)cc2)Sc2ccccc21)N1CCCC1 | 0 | 0
O=C(O)C(O)Cc1ccc(O)c(O)c1 (stereo unspecified) | - | 84
Clc1ccc(OCCCN2CCOCC2)c(Br)c1 | 0 | 0
O=C(Nc1ccc([N+](=O)[O-])cc1)NC1(C(F)(F)F)Oc2ccccc2O1 | 0 | 0
O=C(Nc1c2c(nn1-c1ccc([N+](=O)[O-])cc1)CS(=O)(=O)C2)c1ccccc1C(F)(F)F | 0 | 0
Cc1ccc(C(=O)N2CCC(CCNS(=O)(=O)c3ccccc3C)CC2)cc1 | 0 | 0
O=C(O)C1Nc2c(O)cc(Cl)c([N+](=O)[O-])c2C2C=CCC12 (stereo unspecified) | 90 | 0
CC(=O)N1CCN(C(=O)Cn2c(Cc3ccccc3)nc3cc(C)c(C)cc32)CC1 | 0 | 0
SMILES | mHTT CaM bind | Pf apPOL inh
O=C(Cn1c(=O)oc2ccccc21)Nc1cccc(-c2ccn[nH]2)c1 | 0 | 0
CCNC(=O)c1nc(N(C)C)c2c(C)scc2n1 | 0 | 0
CCCC1Nc2c(C(=O)O)ccc([N+](=O)[O-])c2C2C=CCC12 (stereo unspecified) | 0 | 0
COc1ccc(NS(=O)(=O)C2CCS(=O)(=O)C2)cc1 (stereo unspecified) | 0 | 100
O=C(c1ccc(N2CCC3(CC2)OCCO3)c([N+](=O)[O-])c1)N1CCOCC1 | 0 | 0
COc1ccc(C(=O)N2CCCC3(C2)Nc2ccccc2NC3=NC(C)(C)C)c(OC)c1 (stereo unspecified) | 0 | 0
Cc1cccc(N(C)C(=O)CN2C(=O)NC3(CCC(C(C)(C)C)CC3)C2=O)c1 (stereo unspecified) | 0 | 0
CCNC(=O)C1CCC(c2cccc(C(F)(F)F)c2)N(C(=O)C2CC2)C1 (stereo unspecified) | 0 | 0
CCOc1ccc(C(=O)N2CCC3(CC2)NC(=O)c2cccc(Cl)c2N3)cc1 | 0 | 0
O=C1c2ccccc2C(=O)C1C1(C2C(=O)c3ccccc3C2=O)C(=O)Nc2ccccc21 | 0 | 0
CSc1nnc2c(n1)OC(c1ccsc1)Nc1ccc(Br)cc1-2 (stereo unspecified) | 0 | 0
COCCN1C(=O)C2(SCCN2C(=O)c2ccc(OC)cc2)c2ccccc21 (stereo unspecified) | 0 | 0
O=C1CC(C(=O)N2CCc3ccccc3C2)CN1CCc1c[nH]c2ccc(F)cc12 (stereo unspecified) | 0 | 0
CC(C)c1ccc(OCC(O)CN2CCN(c3ccc(F)cc3)CC2)cc1 (stereo unspecified) | 0 | 0
Clc1ccc(/C=N/Nc2nc(-c3ccc(Br)cc3)cs2)cc1 | 0 | -
COc1ccc(Br)cc1CN(CCc1ccc2c(c1)OCO2)Cc1cccnc1 | 57.0 | 0
CC(Nc1c2ccccc2nc2ccccc12)C(=O)NC(CC(N)=O)C(=O)O (stereo unspecified) | 0 | 0
Cc1cc(C)cc(N=C2NC(=O)/C(=C/c3ccco3)S2)c1 | 79 | 0
COc1ccccc1Nc1nc(-c2ccncc2)cs1 | 0 | 0
Cc1cccc(NC(=O)CSc2nc3[nH]ncc3c(=O)n2-c2ccc(Cl)cc2)c1 | 0 | 0
O=S(=O)(c1ccc(Cl)s1)N1CCC(c2noc(-c3cccc(F)c3)n2)CC1 | 0 | 0
Cc1ccn2c(NC(=O)C(C)Cl)c(-c3cccc(F)c3)nc2c1 (stereo unspecified) | 69 | 0
C=CCOc1ccc(/C=C2/SC(=Nc3cccc(C(=O)O)c3)NC2=O)cc1OC | 58 | 0
Cc1cccc(CNC(=O)c2nn(C)c3c2CN(C(=O)c2ccc(Cl)cc2)CC3)c1 | 63.8 | 0
COc1ccc(C2CC(c3ccc(F)cc3)=NN2C(=O)CN2CCCCC2C)cc1 (stereo unspecified) | 0 | 0
SMILES | mHTT CaM bind | Pf apPOL inh
COc1ccc(C2CC3(O)CC(C#N)(C(=O)N3)C2(C#N)C#N)cc1 (stereo unspecified) | 0 | 0
Cc1nc(CCNC(=O)C2CCCN2S(=O)(=O)c2ccc(F)cc2)cs1 (stereo unspecified) | 0 | 0
CCc1sc(NC(=O)c2cc3cccc(OC)c3oc2=O)nc1-c1cccs1 | 0 | 0
CCn1c2ccccc2c2cc(C(C)=O)ccc21 | 0 | 0
CCc1csc2nc(C)c(NC(=O)Cc3ccc(F)cc3)c(=O)n12 | 0 | 0
CCN1C(=O)C2(SCCN2C(=O)C2CCCC2)c2cc(F)ccc21 (stereo unspecified) | 55 | 0
CCOc1ccc(-c2[nH]nc3c2C(c2ccccc2F)C(C#N)=C(N)O3)c(OCC)c1 (stereo unspecified) | 51 | 0
Cc1cc(O)c(C(C)C)cc1N=C1CSC(=O)N1 | 53 | 0
Cc1cc(C)n(-c2ccc(=O)n(CCNC(=O)CCn3ccc(=O)[nH]c3=O)n2)n1 | 0 | 0
COc1cc(/C=C2\SC(=Nc3ccccc3)NC2=O)cc(I)c1O | 68 | 0
Cc1ccc(C2CC(c3cc(Cl)ccc3O)=NC3(CCN(C)CC3)N2)cc1 (stereo unspecified) | 100 | 0
CCc1nnc(NC(=O)c2ccc(S(=O)(=O)N3CCc4ccccc4C3)cc2)o1 | 55 | 0
COc1ccc(-c2ccccc2)cc1NCc1ccc(OC)c(OC)c1 | 73 | 0
O=[N+]([O-])C(/C=C(\Cl)[N+](=O)[O-])=C1N(c2ccccc2)CCN1c1ccccc1 | 0 | 0
COc1cc(/C=C2/C(=O)ON=C2C)ccc1OCC(C)C | 0 | 0
COc1cccc(CN2CC(C(=O)NC3CC4CCC3C4)CC2=O)c1 (stereo unspecified) | 0 | 0
NC(=O)c1nn(-c2cccc(Br)c2)c(=O)cc1O | 0 | 0
Cc1ccc(C)c(N2CCN(C(=O)c3ccc(SCc4cccnc4)c([N+](=O)[O-])c3)CC2)c1 | 65 | 0
COc1ccccc1NC(=O)c1c(NCc2ccncc2)sc2c1CCC(C)C2 (stereo unspecified) | 100 | 0
O=C(NCCN1CCCCC1)c1cncc(-c2ccccc2Cl)c1 | 0 | 0
Cc1ccc(C)c(NC(=O)CN2CCC(c3nc(-c4cccs4)no3)CC2)c1 | 0 | 0
O=C1C(=Cc2ccc(Br)cc2)Oc2c1ccc(O)c2CN1CCOCC1 | 56.4 | 0

Bioassay records deposited in PubChem BioAssay by University of Kansas High Throughput Screening Laboratory.
